The list is not random: actives were taken first. Their share in the collection is about 12%.
HP1b binding inh: blocks HP1-beta chromodomain binding to methylated histone tails; 390,000 tested, 0.56% active; AID 540317; Potency, µM (top dose mostly 114 µM), for the others: at the top dose activity change, negative = inhibition, hits mostly inhibitors; P83916; AlphaScreen HP1-beta / biotin-H3K9me3 peptide binding; also: nearly all actives have a fitted effect of over 70% in size
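Compound inhibition of the preformed complex between 50 nM HP1-beta and 50 nM biotinylated H3K9me3 peptide was read by AlphaScreen. Buffer was PBS pH 7.4 with 0.01% Tween-20. Incubations ran 30 min at room temperature, with 10 ug/mL donor/acceptor beads.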
Sfp inh: Sfp phosphopantetheinyl transferase inhibition; Biochemical Sfp PPTase activity, qHTS; Potency, µM, inactives show largest response in the series, negative = inhibition, hits mostly inhibitors; 310,000 tested, 3.5% active; AID 1490;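 also: the enzyme is Sfp with the accession as filed and its product quenches rhodamine fluorescence; 0% = enzyme reaction without inhibitor and -100% = no enzyme wells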
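Fluorescence-quenching assay with 15 nM Sfp, 5 uM rhodamine-CoA and 12.5 uM BHQ-2-labelled ybbR peptide in pH 7.6 Hepes/MgCl2 buffer. Enzyme was pre-incubated with compound for 15 min at room temperature. Rate was taken from the 30-min fluorescence change (525/598 nm).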
JMJD2A Tudor inh: JMJD2A Tudor domain (human) inhibition | Potency, µM (series often up to 114 µM), for the others: at the highest dose activity change, negative = inhibition, actives largely listed as inhibitors | AlphaScreen JMJD2A-Tudor / H3K4me3 peptide binding | O75164 | 390,000 tested, 4.4% active; also: % is scaled to controls: 0 for no effect and ±100 for the full control effect; nearly all actives have a fitted effect of over 50% in size
G9a inh: G9a (human) methyltransferase inhibition | Potency, µM (highest dose often 102 µM), inactives show at the highest dose activity, negative = inhibition, actives largely listed as inhibitors | G9a H3K9 monomethylation, AlphaScreen, 2 h | 350,000 tested, 8.8% active | AID 504332 | Q96KQ7; also: % is scaled to controls: 0 for no effect and ±100 for the full control effect; nearly all actives have a fitted effect of over 75% in size
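Signal arises when biotinylated H3K9 peptide, once monomethylated, bridges streptavidin donor and antibody-captured acceptor beads. Enzyme at 20 nM was preincubated 15 min with test compounds; peptide 500 nM and SAM 20 uM then reacted for 2 h.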
BAZ2B block: inhibitors of human BAZ2B bromodomain | Q9UIF8 | AlphaScreen BAZ2B-H3K14Ac peptide displacement | Potency, µM (doses to about 114 µM), without a hit: top-dose activity change, negative = inhibition, usual class: inhibitors | 360,000 tested, 4.4% active | AID 504333; also: % is scaled to controls: 0 for no effect and ±100 for the full control effect; nearly all actives have a fitted effect of over 60% in size
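AlphaScreen displacement: compounds (up to 110uM) incubated 30 min at room temperature with a preformed 50 nM BAZ2B/50 nM biotinylated H3K14Ac peptide complex in PBS pH 7.4 with Tween-20. Donor and acceptor beads at 10 ug/mL final added, 20 min light-protected before reading.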
PLK1 PBD block: blocks phosphopeptide binding to human PLK1 polo-box domain; Plk1 PBD binding of FITC phosphopeptide, fluorescence polarization; Potency, µM, without a hit: max response, negative = inhibition, most hits filed as inhibitors; 360,000 tested, 2.8% active; also: series mostly up to about 57 µM; % is scaled to controls: 0 for no effect and ±100 for the full control effect; nearly all actives have a fitted effect of over 65% in size
Target sequence (P53350 whole entry, looked up, the tested form may be a part): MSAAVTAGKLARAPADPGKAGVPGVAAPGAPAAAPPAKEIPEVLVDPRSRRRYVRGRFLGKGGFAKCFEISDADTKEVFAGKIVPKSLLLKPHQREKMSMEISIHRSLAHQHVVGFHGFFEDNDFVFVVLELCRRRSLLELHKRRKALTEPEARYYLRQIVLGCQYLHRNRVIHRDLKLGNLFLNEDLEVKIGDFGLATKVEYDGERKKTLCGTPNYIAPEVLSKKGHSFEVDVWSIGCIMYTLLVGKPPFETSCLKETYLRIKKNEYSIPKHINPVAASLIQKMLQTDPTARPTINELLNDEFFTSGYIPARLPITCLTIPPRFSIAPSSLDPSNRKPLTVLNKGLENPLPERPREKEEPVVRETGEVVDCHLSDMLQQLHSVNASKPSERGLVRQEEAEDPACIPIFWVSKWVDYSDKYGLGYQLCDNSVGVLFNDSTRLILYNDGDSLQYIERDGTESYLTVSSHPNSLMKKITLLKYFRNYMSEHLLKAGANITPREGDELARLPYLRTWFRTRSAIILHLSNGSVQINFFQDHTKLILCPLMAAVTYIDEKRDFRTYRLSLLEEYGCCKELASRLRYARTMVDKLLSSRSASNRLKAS
Active calls of the source: *; u = inconclusive; x = no result given; [ ] = remark or other dose. Calls follow the shape of the dose curve; as a rule, active = well fitted curve in the direction sought with a large enough effect; inconclusive = small, poorly fitted or top-dose-only effect, or another doubt; inactive = no such curve, though single readings can be large; an effect the other way counts as inactive or inconclusive. Potency is read from the fitted curve at half-maximal effect.

SMILES	HP1b binding inh	Sfp inh	JMJD2A Tudor inh	G9a inh	BAZ2B block	PLK1 PBD block
Cc1ccc(Cc2c(C)[nH]c(=S)[nH]c2=O)cc1	45%	13%	u	45µM*	7%	-16%
CC(C)c1c(C(=O)N/N=C/C=C/c2ccccc2)nnn1-c1nonc1N	59%	9%	18%	64%	-16%	7%
Cc1ccc(N2C(=O)[C@@H]3C(c4cccnc4)=NO[C@@H]3C2=O)cc1	22%	50µM*	-21%	-15%[12.7 µM]	-5%	-9%
CCCCC(=O)OC1CCC2C3CCc4cc(O)ccc4C3CC[C@]12C (stereo partly drawn)	x	23%	x	-24%[2.33 µM]	x	x
CCN(CC)C(=O)CSc1n[nH]c(=O)n1CCc1ccccc1	10%	1%	-11%	5%	5%	-10%
COc1ccccc1NC(=O)NCCC1=CCCCC1	-10%	-8%	-22%	6%	3%	24µM*
COc1ccc2oc(=O)c(C(=O)OCc3ccccc3)cc2c1	2%	50µM*	6%	28µM*	-7%	u
CCCn1c(=O)c2ccccc2n2c(=S)[nH]nc12	27%	79µM*	1.4µM*	3.5µM*	-5%	-12%
COc1ccc(C2(NC(C)=O)CCN(Cc3cccnc3)CC2)cc1	34%	5%	-31%	x	8%	-5%
O=C(c1ccccc1)C(Sc1ncn[nH]1)c1ccccc1 (stereo not drawn)	23%	79µM*	79µM*	5.6µM*	6%	u
O=C(Nc1ccc2c(c1)CCCN2C(=O)c1cccs1)c1ccccc1Cl	14%	x	-25%	-7%[59 µM]	-24%	x
CC1(C)C(=O)C=C[C@]2(C)C1CC(=O)[C@]1(C)C2CC[C@@]2(C)C(c3ccoc3)OC(=O)C3O[C@@]321 (stereo partly drawn)	x	11%	x	-50%[2.33 µM]	x	x
COc1ccc(OCC(=O)N/N=C/c2ccc(OC)c(OC)c2C(=O)O)cc1	34%	1%	3%	2%[59 µM]	-3%	2%
CCCC(=O)N1c2ccccc2C(=C2SC(C(=O)OC)=C(C(=O)OC)S2)C(=S)C1(C)C	14µM*	-4%	-30%[11.4 µM]	1.8µM*	5.6µM*	u
Cc1ccc(NC(=O)C(=O)NCC(c2cccnc2)N2CCN(Cc3ccccc3)CC2)cc1Cl (stereo not drawn)	24%	x	-12%	-20%[59 µM]	-11%	x
CC1CCCN(C(=O)CN2CCN(C(=O)c3ccco3)CC2)C1 (stereo not drawn)	34%	4%	-3%	25µM*	-6%	-13%
Cc1ccc(Cl)cc1N1CCN(C(=O)Cn2cnc3nc4c(cc3c2=O)CCCC4)CC1	12%[57 µM]	x	-36%	10%[59 µM]	u	x
O=C(Nc1ncn[nH]1)c1ccccc1O	42%	13%	-27%	0%[59 µM]	79µM*	0%
CC1(C)Cc2c(C#N)c(N3CCCC3)nc(-c3ccco3)c2CO1	x	18µM*	x	35µM*	26%	x
S=C(N/N=C/c1ccc(Cl)cc1)N1CCOCC1	-6%	-1%	-28%	u	u	-10%
COc1ccc(OCC(=O)OC2CCN(C)CC2)cc1	48%	-3%	-3%	u	u	1%
O=C(CNC(=O)c1ccc(Cl)cc1)OCc1cc(=O)n2nc(C3CCCCC3)sc2n1	-3%	x	-8%	13%[59 µM]	-6%	x
CCN(C(=O)COC(=O)c1cc([N+](=O)[O-])ccc1N1CCOCC1)C1CCCCC1	3%	x	-25%	-45%	-31%	-2%
COc1ccccc1/C=C/C=N/NC(=O)CCC1C(=O)NN=C1C (stereo not drawn)	9%	6%	-35%	-1%	3%	27µM*
COc1cc(NS(=O)(=O)c2cccc([N+](=O)[O-])c2)c2ncccc2c1	x	14%	56µM*	x	x	x
SMILES	HP1b binding inh	Sfp inh	JMJD2A Tudor inh	G9a inh	BAZ2B block	PLK1 PBD block
COc1ccc(C)cc1NC(=O)c1ccc(CN2CCN(c3ccccc3)CC2)cc1	-9%	-12%	u	50µM*	u	-3%
NC(=O)c1c(NC(=O)C2CCCO2)sc2c1CCCCC2 (stereo not drawn)	u	-83%	u	3.5µM*	-30%	11µM*
Cc1ccc(C(=O)CSc2nc3c([nH]2)c(=O)n(C)c(=O)n3C)cc1	6%	-8%	-2%	40µM*	-14%	-7%
C=CCNc1nc(-c2ccc3c(c2)OCCO3)cs1	-8%	x	u	x	x	-18%
CCc1c(C)sc(NC(=O)c2ccco2)c1C#N	24%	-2%	-7%	x	-10%	u
CCOc1ccccc1N1C(=O)CN(Cc2ccc(OC)c(OC)c2)C1=S	28%	-18%	5%	-6%	-22%	9%
CCc1ccc(C(=O)c2cn(CC(=O)NCCc3ccc(OC)c(OC)c3)c3nc(C)ccc3c2=O)cc1	20%	x	-22%	12%[59 µM]	0%	x
N[C@H](C(=O)O)[C@@H]1[C@@H](C(=O)O)C1(F)F	x	89µM*	x	31%[59 µM]	x	x
CC(c1ccccc1)n1c(-c2ccc(C(C)(C)C)cc2)n[nH]c1=S (stereo not drawn)	13%	10%	u	32µM*	u	-14%
COc1cccc(CNc2sc3c(c2C(=O)Nc2ccc(OC)cc2OC)CCC3)c1	u	x	u	13µM*	-18%	x
O=C(O)/C(=C\c1ccc(Cl)c([N+](=O)[O-])c1)c1ccc(S(=O)(=O)N2CCCC2)s1	-2%	x	u	-4%[2.33 µM]	56µM*	-26%
CCOc1ccc(S(=O)(=O)N(C)C2CCCCC2)cc1	80%	12%	46%	101%	1%	3%
COC(=O)c1c(NC(=S)NN2CCN(C)CC2)sc2c1CCC(C)C2 (stereo not drawn)	u	u	u	45µM*	u	-8%
O=C(O)c1ccc2c(=O)[nH]c(CCl)nc2c1	84%	10%	u	56µM*	-39%	u
CCCCOc1ccccc1N1CCN(CCCN2C(=O)C3CCCN3C2=O)CC1 (stereo not drawn)	26%	3%	-9%	u	-20%	3%
Cc1ccc(C(=O)NC(=S)NNC(=O)c2ccccc2O)cc1	24%	26%	-7%	u	3%	-5%
CC1(C(=O)NS(=O)(=O)c2cccc(F)c2)CCN1C(=O)Cc1cccc2ccccc12 (stereo not drawn)	x	x	x	x	x	-7%

From PubChem
